Screens as filed in PubChem BioAssay.
FBW7 act: human FBW7 E3 ligase activation, primary screen; Q969H0; AlphaScreen FBW7–phospho-cyclin E peptide binding, activator screen; normalized activity (activation), % at 26.1 µM; 650,000 compounds, 0.13% hits; AID 1259310; in the data active = normalized activity above about 1.9%;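 note: purified mutant Fbw7 with reduced substrate affinity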
MITF inh: blocks human microphthalmia-associated transcription factor. inhibition, % at 2.6 µM. AlphaScreen MITF homodimerization, bead proximity signal. 650,000 compounds, 0.91% hits; in the data active = inhibition above about 50%;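 note: 0% = vehicle wells with protein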
TEAD-YAP block: TEAD-YAP interaction inhibition; inhibition, % at 9.12 µM; HEK-TIYL cells, TEAD-Gal4/YAP UAS-luciferase luminescence; 640,000 compounds, 1.4% hits; in the data active = inhibition above about 32%;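 note: 0% = median of test compound wells and 100% = reference inhibitor wells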
GPR151 activ: activates the human receptor GPR151; AID 1508602; 650,000 compounds, 1% hits; Q8TDV0; activation, % at 11.2 µM; PathHunter beta-arrestin GPR151 cells, luminescence; in the data active = activation above about 4.9%;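 note: 0% = median of compound wells and 100% = cells with positive control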
Target sequence (Q8TDV0 whole entry, looked up): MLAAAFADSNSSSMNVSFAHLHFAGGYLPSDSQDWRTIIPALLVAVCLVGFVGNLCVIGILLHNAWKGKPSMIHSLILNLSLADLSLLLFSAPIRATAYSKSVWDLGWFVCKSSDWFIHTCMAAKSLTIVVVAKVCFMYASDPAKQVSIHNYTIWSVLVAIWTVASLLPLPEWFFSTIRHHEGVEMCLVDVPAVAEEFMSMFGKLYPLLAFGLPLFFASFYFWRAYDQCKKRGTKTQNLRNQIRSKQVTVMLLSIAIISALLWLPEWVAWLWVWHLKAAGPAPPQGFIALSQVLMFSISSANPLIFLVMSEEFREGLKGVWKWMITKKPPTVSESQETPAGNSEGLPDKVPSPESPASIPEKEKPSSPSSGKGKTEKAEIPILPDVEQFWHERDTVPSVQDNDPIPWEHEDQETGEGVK
An asterisk follows results filed as active. A selection: hits, their analogues and other compounds. The true share with any hit is near 3.5%.

SMILES | FBW7 act | MITF inh | TEAD-YAP block | GPR151 activ
COc1ccc(C2Nc3ccccc3C(=O)N2c2ccc3ccccc3c2)cc1 (configuration not stated) | 0 | -5 | 64* | -6
CCOC(=O)CN1C(=O)c2ccccc2S1(=O)=O | 0 | -2 | 0 | 0
O=C(c1cccnc1)N1CCN(Cc2ccccc2)CC1 | 0 | 47 | 9 | 1
CN(C)CCNC(=O)c1ccc2c(c1)CC(c1nc3ncc(-c4ccnc(N)n4)cc3[nH]1)CO2 (configuration not stated) | 2 | 72* | -48 | 1
Fc1cc(-c2nc(Nc3ccc(-n4cnc(-c5ccccn5)c4)cc3)ncc2F)cc(N2CCOCC2)c1 | -2 | 7 | 54* | 0
CC(=O)Nc1cccc(-c2cnc3c(N4CCOCC4)nccn23)c1 | -1 | 11 | 79* | -1
CN1C(=O)/C(=C/c2cc(Br)ccc2O)NC1=S | 0 | -28 | 80* | 1
Brc1cccc(-c2cnc3n2CCC3)c1 | 0 | 12 | 5 | 0
COc1ccc(NC(=O)COc2ccc([N+](=O)[O-])cc2)cc1OC | 0 | 4 | 1 | 1
COc1cccc(/C(C)=N/Nc2nc3ccccc3[nH]2)c1 | 0 | -4 | -56 | -1
CC(=O)Nc1ccc(Nc2nc(Nc3ccc(N4CCOCC4)cc3)nc3c2ncn3-c2ccccc2)cc1 | 0 | 8 | -2 | -2
Cc1cccc(N2C(=O)NC(=O)/C(=C\c3ccoc3)C2=O)c1 | 0 | 58* | -4 | -1
CCOc1ccc(N(C(C)C(=O)Nc2cc(Cl)ccc2OC)S(C)(=O)=O)cc1 (configuration not stated) | 0 | 4 | 32* | 1
CCC(=O)Oc1ccc(-c2nc(-c3ccc(OC)cc3)no2)cc1 | 0 | 1 | 44* | -7
COCCCN=C1NN=C(c2cc(C)n(Cc3ccco3)c2C)CS1 | 0 | -2 | 46* | 1
Cc1ccc2c(c1)C=C/C(=C\c1cccc[n+]1C)N2C | 0 | 12 | 84* | 1
CN(C)c1cccc(Nc2ccnc3c(-c4cccc(CO)c4)cnn23)c1 | 0 | -19 | 63* | 1
Cc1ccc(S(=O)(=O)Nc2ccccc2C(=O)Nc2nc(-c3cccs3)cs2)cc1 | 0 | -3 | 0 | -1
CC(c1ccccc1)C1CC(=O)N(c2ccc(Cl)cc2)C1=O (configuration not stated) | 0 | 12 | 2 | 1
c1ccc(-n2cnc3c(NCc4nc5ccccc5[nH]4)nc(Nc4cccnc4)nc32)cc1 | 0 | 9 | 73* | -3
Cc1cc(N2C(=O)NC(=O)/C(=C/c3cc(C)n(C)c3C)C2=O)ccc1Br | 0 | -31 | -7 | 1
Cc1ccc(S(=O)(=O)Nc2ccccc2C(=O)Nc2nc(-c3ccc(Br)s3)cs2)cc1 | 0 | -5 | 53* | 1
O=C(Nc1ccc(N2CCOCC2)cc1)c1cnccn1 | 0 | -8 | 49* | -4
COc1cccc(CC(=O)N2CCC3(CC2)OCc2ccccc2O3)c1OC | 0 | 8 | 5 | 0
CCCCC(C(=O)OCC)(C(=O)OCC)c1cc(Nc2ccc(C)cc2)c2c3c(onc13)-c1ccccc1C2=O | 0 | 55* | -10 | -1
SMILES | FBW7 act | MITF inh | TEAD-YAP block | GPR151 activ
CCN(C(=O)/C=C/c1ccc(OC)c(OC)c1)C1CCCCC1 | 0 | 1 | -7 | 1
CN1C2=NCCCN2c2ccccc21 | 0 | 3 | 4 | 1
CCC(C(=O)Nc1ccc(F)cc1F)n1c2ccccc2c2nc(=O)cc(C)n21 (configuration not stated) | 0 | -10 | -5 | -1
C/C(CC(=O)Nc1ccc2c(c1)OCCO2)=N\NC(=O)c1cnccn1 | 0 | -8 | -38 | 0
COc1ccc(NC(=O)C2(N(Cc3ccco3)C(=O)Cc3nc(N)n[nH]3)CCCCC2)cc1 | 0 | 23 | -8 | -2
COC(=O)CNC1CCN(c2ccc(NC(=O)c3ccc(C)cc3C)cc2)CC1 | 0 | 3 | 1 | 2
CCCC(=O)N1CCC(C2(Cc3ccc(F)cc3)NC(=O)N(CC3CCCO3)C2=O)CC1 (configuration not stated) | 0 | 10 | 5 | 2
CCOC(=O)C(C)Oc1cc(OC(C)C(=O)OCC)c2c3c(c(=O)oc2c1)CCCC3 (configuration not stated) | 0 | 6 | 16 | -1
O=[N+]([O-])c1ccc(NCCNCCO)cc1N1CCOCC1 | 0 | 0 | -8 | 0
COc1ccccc1OCC(=O)Nc1nccs1 | 0 | 4 | 15 | -8
CN(CCO)C1=CC(=[N+]2CCOCC2)CC(C)(C)C1 | 0 | -5 | 5 | 1
O=S(=O)(NCc1ccncc1)c1ccc(Cl)c(Cl)c1 | 0 | 8 | 36* | 2
Cc1cc(Nc2ccc(N3CCOCC3)cc2)nc(Nc2ncccn2)n1 | 0 | 7 | 7 | 0
CC(C)C(=O)Nc1cccc(C(=O)Nc2cccc(O)c2)c1 | 1 | 14 | 59* | -2
